Reference: paper PMC5540273 (PLoS ONE, 2017)
Read-outs that look alike come from different tables or passages of the source.

What was measured:
Details in all cases: n = 1
[1] = test system: PKN1
[2] = test system: PKN2
[3] = test system: PLK1
[4] = test system: PLK2
[5] = test system: PLK3
[6] = test system: PLK4
[7] = test system: PRKCD
[8] = test system: PRKCE
[9] = test system: PRKCH
[10] = test system: PRKCI
[11] = test system: PRKCQ
[12] = test system: PRKD1
[13] = test system: PRKD2
[14] = test system: PRKD3
[15] = test system: PRKG1
[16] = test system: PRKG2
[17] = test system: T1, PRKR
T1 construct: gene EIF2AK2

[18] = test system: PRKX
[19] = test system: PRP4
[20] = test system: T2, PYK2
T2 construct: gene PTK2B

[21] = concentration: 1 μM, replicates: in singlicate
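Also: KINOMEscan kinase panel screen.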

SMILES: Cc1ccc(NC(=O)Nc2cccc(C(F)(F)F)c2)cc1 [GSK955403]
- %Inh ([1]; 1 µM): 16%
- %Inh ([2]; 1 µM): 0%
- %Inh ([3]; 1 µM): 0%
- %Inh ([4]; 1 µM): 0%
- %Inh ([5]; 1 µM): 0%
- %Inh ([6]; 1 µM): 9%
- %Inh ([7]; 1 µM): 8%
- %Inh ([8]; 1 µM): 0%
- %Inh ([9]; 1 µM): 0%
- %Inh ([10]; 1 µM): 11%
- %Inh ([11]; 1 µM): 24%
- %Inh ([12]; 1 µM): 18%
- %Inh ([13]; 1 µM): 0%
- %Inh ([14]; 1 µM): 1%
- %Inh ([15]; 1 µM): 19%
- %Inh ([16]; 1 µM): 0%
- %Inh ([17]; 1 µM): 13%
- %Inh ([18]; 1 µM): 1%
- %Inh ([19]; 1 µM): 10%
- %Inh ([20]; 1 µM): 0%

SMILES: O=c1cc(N2CCOCC2)nc2n(Cc3cccc(Cl)c3Cl)ccn12 [GSK2286295]
- %Inh [1, 21]: 0%
- %Inh [2, 21]: 0%
- %Inh [3, 21]: 10%
- %Inh [4, 21]: 0%
- %Inh [5, 21]: 0%
- %Inh [6, 21]: 0%
- %Inh [7, 21]: 0%
- %Inh [8, 21]: 0%
- %Inh [9, 21]: 20%
- %Inh [10, 21]: 48%
- %Inh [11, 21]: 14%
- %Inh [12, 21]: 0%
- %Inh [13, 21]: 20%
- %Inh [14, 21]: 0%
- %Inh [15, 21]: 0%
- %Inh [16, 21]: 0%
- %Inh [17, 21]: 0%
- %Inh [18, 21]: 0%
- %Inh [19, 21]: 0%
- %Inh [20, 21]: 0%

SMILES: CC(=O)Nc1nc2cnc(Nc3cc(NC(=O)c4cccc(CCC#N)c4)ccc3C)nc2s1
- %Inh [1, 21]: 12%
- %Inh [2, 21]: 0%
- %Inh [3, 21]: 0%
- %Inh [4, 21]: 8%
- %Inh [5, 21]: 14%
- %Inh [6, 21]: 9%
- %Inh [7, 21]: 8%
- %Inh [8, 21]: 0%
- %Inh [9, 21]: 0%
- %Inh [10, 21]: 32%
- %Inh [11, 21]: 9%
- %Inh [12, 21]: 0%
- %Inh [13, 21]: 2%
- %Inh [14, 21]: 12%
- %Inh [15, 21]: 15%
- %Inh [16, 21]: 10%
- %Inh [17, 21]: 8%
- %Inh [18, 21]: 13%
- %Inh [19, 21]: 1%
- %Inh [20, 21]: 0%

SMILES: Cc1csc(-c2nc(Nc3ccncc3)c3ccccc3n2)n1 [GW869640]
- %Inh [1, 21]: 0%
- %Inh [2, 21]: 23%
- %Inh [3, 21]: 51%
- %Inh [4, 21]: 40%
- %Inh [5, 21]: 31%
- %Inh [6, 21]: 24%
- %Inh [7, 21]: 21%
- %Inh [8, 21]: 37%
- %Inh [9, 21]: 0%
- %Inh [10, 21]: 30%
- %Inh [11, 21]: 5%
- %Inh [12, 21]: 69%
- %Inh [13, 21]: 78%
- %Inh [14, 21]: 71%
- %Inh [15, 21]: 2%
- %Inh [16, 21]: 12%
- %Inh [17, 21]: 33%
- %Inh [18, 21]: 0%
- %Inh [19, 21]: 0%
- %Inh [20, 21]: 0%

SMILES: Cc1ccc(NC(=O)Nc2cccc(Cl)c2)cc1-c1ccc(C(=O)Nc2ccncc2)cc1 [GSK1398468]
- %Inh [1, 21]: 0%
- %Inh [2, 21]: 0%
- %Inh [3, 21]: 0%
- %Inh [4, 21]: 0%
- %Inh [5, 21]: 1%
- %Inh [6, 21]: 0%
- %Inh [7, 21]: 0%
- %Inh [8, 21]: 12%
- %Inh [9, 21]: 5%
- %Inh [10, 21]: 0%
- %Inh [11, 21]: 11%
- %Inh [12, 21]: 0%
- %Inh [13, 21]: 1%
- %Inh [14, 21]: 22%
- %Inh [15, 21]: 1%
- %Inh [16, 21]: 0%
- %Inh [17, 21]: 1%
- %Inh [18, 21]: 80%
- %Inh [19, 21]: 47%
- %Inh [20, 21]: 0%

SMILES: COc1cc(Nc2nccc(N3CCC(NC(=O)Nc4cc(C)ccc4C)C3)n2)cc(OC)c1OC (stereo not shown) [GSK1379762]
- %Inh [1, 21]: 41%
- %Inh [2, 21]: 0%
- %Inh [3, 21]: 0%
- %Inh [4, 21]: 0%
- %Inh [5, 21]: 0%
- %Inh [6, 21]: 28%
- %Inh [7, 21]: 0%
- %Inh [8, 21]: 0%
- %Inh [9, 21]: 7%
- %Inh [10, 21]: 33%
- %Inh [11, 21]: 0%
- %Inh [12, 21]: 0%
- %Inh [13, 21]: 0%
- %Inh [14, 21]: 37%
- %Inh [15, 21]: 0%
- %Inh [16, 21]: 0%
- %Inh [17, 21]: 0%
- %Inh [18, 21]: 41%
- %Inh [19, 21]: 43%
- %Inh [20, 21]: 3%

SMILES: Cc1cccc(-c2cc(Nc3ccncc3)c3ccccc3n2)n1 [GSK223675]
- %Inh [1, 21]: 46%
- %Inh [2, 21]: 0%
- %Inh [3, 21]: 1%
- %Inh [4, 21]: 0%
- %Inh [5, 21]: 0%
- %Inh [6, 21]: 2%
- %Inh [7, 21]: 0%
- %Inh [8, 21]: 0%
- %Inh [9, 21]: 0%
- %Inh [10, 21]: 17%
- %Inh [11, 21]: 0%
- %Inh [12, 21]: 91.1%
- %Inh [13, 21]: 96%
- %Inh [14, 21]: 100%
- %Inh [15, 21]: 0%
- %Inh [16, 21]: 0%
- %Inh [17, 21]: 0%
- %Inh [18, 21]: 16%
- %Inh [19, 21]: 19%
- %Inh [20, 21]: 14%

SMILES: Fc1cc(Cl)ccc1Nc1ccnc2cc(-c3ccc(CN4CCCCC4)o3)ccc12 [GW560116]
- %Inh [1, 21]: 0%
- %Inh [2, 21]: 0%
- %Inh [3, 21]: 0%
- %Inh [4, 21]: 0%
- %Inh [5, 21]: 0%
- %Inh [6, 21]: 51%
- %Inh [7, 21]: 0%
- %Inh [8, 21]: 5%
- %Inh [9, 21]: 0%
- %Inh [10, 21]: 0%
- %Inh [11, 21]: 0%
- %Inh [12, 21]: 0%
- %Inh [13, 21]: 0%
- %Inh [14, 21]: 0%
- %Inh [15, 21]: 0%
- %Inh [16, 21]: 0%
- %Inh [17, 21]: 0%
- %Inh [18, 21]: 0%
- %Inh [19, 21]: 21%
- %Inh [20, 21]: 0%

SMILES: C[C@@H]1CCCCN1c1cc(-c2ccc3c(N)n[nH]c3c2)nc(N)n1 [GSK2258759]
- %Inh [1, 21]: 6%
- %Inh [2, 21]: 0%
- %Inh [3, 21]: 0%
- %Inh [4, 21]: 0%
- %Inh [5, 21]: 0%
- %Inh [6, 21]: 42%
- %Inh [7, 21]: 0%
- %Inh [8, 21]: 0%
- %Inh [9, 21]: 0%
- %Inh [10, 21]: 22%
- %Inh [11, 21]: 0%
- %Inh [12, 21]: 0%
- %Inh [13, 21]: 3%
- %Inh [14, 21]: 0%
- %Inh [15, 21]: 0%
- %Inh [16, 21]: 14%
- %Inh [17, 21]: 21%
- %Inh [18, 21]: 15%
- %Inh [19, 21]: 1%
- %Inh [20, 21]: 0%

SMILES: CC1=C(C(=O)Nc2cc3cn[nH]c3cc2F)C(c2ccc(C(F)(F)F)cc2)CC(=O)N1 (stereo not shown) [GSK429286]
- %Inh [1, 21]: 56%
- %Inh [2, 21]: 0%
- %Inh [3, 21]: 0%
- %Inh [4, 21]: 0%
- %Inh [5, 21]: 0%
- %Inh [6, 21]: 0%
- %Inh [7, 21]: 0%
- %Inh [8, 21]: 0%
- %Inh [9, 21]: 0%
- %Inh [10, 21]: 19%
- %Inh [11, 21]: 28%
- %Inh [12, 21]: 22%
- %Inh [13, 21]: 4%
- %Inh [14, 21]: 0%
- %Inh [15, 21]: 30%
- %Inh [16, 21]: 0%
- %Inh [17, 21]: 0%
- %Inh [18, 21]: 87%
- %Inh [19, 21]: 7%
- %Inh [20, 21]: 10%

SMILES: COC(=O)c1c(-c2ccccc2)c2cc(C(=O)O)ccc2c(=O)n1Cc1ccccc1
- %Inh [1, 21]: 0%
- %Inh [2, 21]: 0%
- %Inh [3, 21]: 0%
- %Inh [4, 21]: 12%
- %Inh [5, 21]: 0%
- %Inh [6, 21]: 11%
- %Inh [7, 21]: 0%
- %Inh [8, 21]: 0%
- %Inh [9, 21]: 4%
- %Inh [10, 21]: 0%
- %Inh [11, 21]: 22%
- %Inh [12, 21]: 14%
- %Inh [13, 21]: 0%
- %Inh [14, 21]: 3%
- %Inh [15, 21]: 8%
- %Inh [16, 21]: 0%
- %Inh [17, 21]: 3%
- %Inh [18, 21]: 0%
- %Inh [19, 21]: 9%
- %Inh [20, 21]: 0%
